High-throughput results (PubChem BioAssay)
HT1080-NT tox: kills 2HG-producing HT-1080-NT fibrosarcoma cells | HT-1080-NT fibrosarcoma viability, CellTiter-Glo ATP luminescence, 48 h | Potency, µM (series often up to 46.1 µM), for the others: at the highest dose activity, negative = less viability, usual class: cytotoxic | actives 1.6% (n = 360,000) | AID 686970;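 note: NT is the 2HG producing partner of a matched IDH1 knockdown line; potency is the fitted concentration of half-maximal effect; 0% = DMSO-treated cells and -100% = media-only wells without cells; nearly all actives have a fitted effect of over 55% in size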
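Viability of the 2HG-overproducing fibrosarcoma line after 48 hours of compound exposure at 37 degrees C was determined by luminescence with CellTiter-Glo, and concentration-effect curves were then fitted and categorized.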
TDP1 cell noCPT: qHTS for Inhibitors of human tyrosyl-DNA phosphodiesterase 1 (TDP1): qHTS in cells in absence of CPT. DT40 Tdp1-/- hTDP1 cells, no CPT, ATP luminescence, 48 h. Potency, µM (highest dose often 46.2 µM), inactives show top-dose activity change, negative = growth inhibition, usual class: inhibitors. actives 15% (n = 420,000). AID 686978, 2013; note: potency is the fitted concentration of half-maximal effect; nearly all actives have a fitted effect of over 55% in size
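Camptothecin absent (DMSO only). Human TDP1-complemented DT40 knockout cells, 400 cells/well, 37 °C for minimum 48 hr; ATP measured via CellTiter-Glo, 30 min dark incubation, luminescence.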
12-LOX inh: blocks human arachidonate 12S-lipoxygenase. purified 12hLO, xylenol orange hydroperoxide absorbance. Potency, µM (top dose mostly 108 µM), for the others: top-dose activity change, negative = inhibition, hits mostly inhibitors. actives 1.1% (n = 580,000). AID 1671190; note: potency is the fitted concentration of half-maximal effect
Target sequence (P18054 whole entry, looked up): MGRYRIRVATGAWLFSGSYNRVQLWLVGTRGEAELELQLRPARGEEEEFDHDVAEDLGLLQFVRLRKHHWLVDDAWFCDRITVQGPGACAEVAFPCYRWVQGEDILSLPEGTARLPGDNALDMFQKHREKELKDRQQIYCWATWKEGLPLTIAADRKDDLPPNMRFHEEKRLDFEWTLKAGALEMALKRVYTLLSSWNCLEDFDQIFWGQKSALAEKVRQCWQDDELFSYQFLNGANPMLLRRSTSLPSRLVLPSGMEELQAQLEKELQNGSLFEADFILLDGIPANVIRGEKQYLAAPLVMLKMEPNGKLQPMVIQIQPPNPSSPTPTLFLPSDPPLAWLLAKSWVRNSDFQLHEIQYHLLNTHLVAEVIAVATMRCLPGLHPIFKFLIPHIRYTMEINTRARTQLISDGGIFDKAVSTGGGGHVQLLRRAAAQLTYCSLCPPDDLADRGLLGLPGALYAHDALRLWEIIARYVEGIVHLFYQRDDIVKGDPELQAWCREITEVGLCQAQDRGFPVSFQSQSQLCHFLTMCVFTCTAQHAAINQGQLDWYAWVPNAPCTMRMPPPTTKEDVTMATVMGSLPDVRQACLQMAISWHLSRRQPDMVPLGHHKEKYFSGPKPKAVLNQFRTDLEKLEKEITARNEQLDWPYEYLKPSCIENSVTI
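Purified human 12hLO at 150 nM in 25 mM Hepes, 0.01% Triton X-100, pH 7.0, preincubated 15 min at room temperature with compound. Reaction started with 40 uM arachidonic acid, 30 min at room temperature. Hydroperoxide measured by Fe-xylenol orange, 573/405 nm absorbance ratio.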
IL-1B inflam inh: inhibitors of inflammasome signaling (IL-1 beta secretion); THP-1 LPS/ATP IL-1B secretion, AlphaLISA, 16 h; hits give low values; activity change, % at 57.5 µM; actives 4.7% (n = 360,000); in the data active = activity change below about -50%; inconclusive = mostly about -30% to -49%
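Secreted IL-1B measured by AlphaLISA bead assay after 16 h compound exposure of THP-1 cells; compounds (final up to 57.5 uM) added 1 h before LPS (250 ng/mL) and ATP (1.25 mM) stimulation; lower signal means less secretion.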
DT40 TDP1 CPT: DT40-hTDP1 cell growth loss with CPT; actives 12% (n = 420,000); chicken DT40 Tdp1-/-;hTDP1 cells + 20 nM CPT, ATP luminescence, 48 h; Potency, µM (doses to about 46.2 µM), for the others: at the highest dose activity change, negative = growth inhibition, actives largely listed as inhibitors; note: potency is the fitted concentration of half-maximal effect; nearly all actives have a fitted effect of over 55% in size
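Cell growth measured by CellTiter-Glo luminescence after a minimum 48 h, 37 C compound exposure with 20 nM CPT in Tdp1-knockout DT40 cells stably expressing hTDP1, seeded 400/well; qHTS titration format.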
HT1080 IDH1KD tx: toxicity to HT-1080 IDH1 knockdown cells (counter line) | Potency, µM (series often up to 46.1 µM), for inactives: at the top dose activity, negative = toxicity, usual class: cytotoxic | HT-1080 IDH1 knockdown viability, ATP luminescence, 48 h | actives 2% (n = 360,000);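 note: potency is the fitted concentration of half-maximal effect; 0% = DMSO wells and -100% = cell-free medium wells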
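In this qHTS, HT-1080 cells depleted of IDH1 are exposed for 48 h at 37 °C to compound titrations. Toxicity is scored from CellTiter-Glo luminescence, with DMSO as full viability and medium alone as none.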
* marks the source's active call; other numbers are inactive results; i = inactive; ? = inconclusive; / = no result given; [ ] = remark or other dose. This excerpt belongs to a sample that is enriched for hits. Unless noted, calls come from the whole dose curve; as a rule, active = well fitted curve in the direction sought with a large enough effect; inconclusive = small, poorly fitted or top-dose-only effect, or another doubt; inactive = no such curve, though single readings can be large; an effect the other way counts as inactive or inconclusive. Unless noted, % is set by controls: 0 for no effect and ±100 for the full control effect.

SMILES	HT1080-NT tox	TDP1 cell noCPT	12-LOX inh	IL-1B inflam inh	DT40 TDP1 CPT	HT1080 IDH1KD tx
Cc1ccc(NC(=O)c2ccc3c(c2)CCN3S(C)(=O)=O)cc1C	-20%	?	0%	-18	-110%	-13%
CN(C)c1cccc(-c2cn(C)c(=O)n3cc(CN4CCNC(=O)C4)nc23)c1	/	/	28%[176 µM]	/	/	/
COc1ccc(Cl)cc1NC(=O)Nc1nnc(N(C)C2CCCCC2)s1	/	/	19%	/	/	/
COc1ccc(C(C)(C)C)cc1NC(=O)Cc1nc(-c2ccccc2)oc1C	/	/	-19%	/	/	/
CC(C)N1CCN(CCN2CC3(CCN(C(=O)CCN)CC3)OC2=O)CC1	/	/	18µM*	/	/	/
COc1ccc(CCNc2nc(-c3cccnc3)nc3ccccc23)cc1OC	?	9.2µM*	-15%	?	13µM*	10µM*
N#C/C(=C(/O)COC(=O)CCc1ccc(S(=O)(=O)N2CCOCC2)cc1)c1nc2ccccc2[nH]1	10%	13µM*	0%	44	16µM*	4%
COc1ccc(-c2cc(C(=O)N3CCN(S(=O)(=O)c4ccccc4)CC3)[nH]n2)cc1	-1%	?	?	-27	21µM*	-8%
COc1cc(/C=C(\C#N)C(=O)NC2CCCCC2C)ccc1OS(=O)(=O)c1ccc(C)cc1 (stereo not given)	?	16µM*	-1%	-103*	?	?
C#CCOc1c(I)cc(/C=C2/NC(=O)NC2=O)cc1OCC	/	/	16%	/	/	/
CCc1ccccc1N(C)C(=O)Cn1cnc2sc(C)c(S(=O)(=O)N3CCC(C)CC3)c2c1=O	/	-2%	-16%	/	-20%	/
O=C1c2cc(N3CCOCC3)nc(-c3ccccc3F)c2CN1CC(F)(F)F	/	/	14%[176 µM]	/	/	/
COc1cc(C(=O)Nc2nc3ccc(S(=O)(=O)N4CCOCC4)cc3s2)cc(OC)c1OC	-5%	-26%	?	22	?	-7%
Cc1ccc(S(=O)(=O)N2C[C@@H]3[C@H]4CC[C@H](C4)[C@@H]3[C@@H](C)[C@H]2C#N)cc1	5%	?	?	18	21µM*	3%
CCOC(=O)Cc1csc(NC(=O)COc2ccc(C)cc2)n1	6%	?	-2%	3	?	4%
COc1ccc(NC(=O)N[C@H]2CCN3C(=O)[C@@H](Cc4ccc(Cl)cc4)NC(=O)[C@@H]3C2)cc1	/	/	10%	/	/	/
CCN(CC)S(=O)(=O)c1ccc(C(=O)NCCc2cc3c(OC)ccc(OC)c3[nH]c2=O)cc1	10%	16µM*	-4%	49	?	9%
COc1c2c(cc3c1c(=O)c1ccccc1n3C)OCO2	/	/	-20%	/	/	/
CCc1nc2ccc(C(=O)NCc3cccs3)cn2c1N(C)Cc1nccs1	4%	21µM*	9%	-54*	?	-9%
COc1ccc(N(CC(=O)NCc2ccc(Cl)cc2)S(=O)(=O)c2c(C)nn(C)c2C)cc1	-1%	-27%	40µM*	2	?	4%
COc1ccc2[nH]cc(CCNc3ncncc3-c3ccc(N(C)C)cc3)c2c1	/	?	-16%	/	?	/
CCCCNC(=O)[C@@](CC)(ONc1ccccc1C(F)(F)F)c1cccc2ccccc12	-1%	?	-13%	?	15µM*	0%
CCOc1ccc(NC(=O)c2ccc(-c3nnc4ccc(NC(=O)C5CC5)cn34)cc2)cc1	/	/	3%	/	/	/
O=C(O)CC(CNS(=O)(=O)c1ccc(Br)cc1)c1ccccc1 (stereo not given)	/	/	-2%	/	/	/
CCOc1ccc(S(=O)(=O)N2CCC(C(=O)N3CCc4ccccc4C3)CC2)cc1	10%	15µM*	4%	-19	?	8%
SMILES	HT1080-NT tox	TDP1 cell noCPT	12-LOX inh	IL-1B inflam inh	DT40 TDP1 CPT	HT1080 IDH1KD tx
O=C(c1ccccc1)[C@@H]1[C@@H](C(=O)c2ccc(F)cc2)[C@@]2(C(=O)Nc3ccccc32)[C@H]2c3ccccc3C=CN12	-1%	15µM*	?	?	23µM*	-14%
O=C(NC(NC(=O)c1ccccc1)c1ccccc1F)c1ccccc1	/	/	-42%	/	/	/
O=C(Nc1ccccc1N1CCN(c2ccc(F)cc2)CC1)c1ccccc1	14%	18µM*	7%	?	23µM*	21%
COC(=O)CC1=C(C)C(=O)CC2C(C)(C)CCCC12C (stereo not given)	0%	-18%	16%	3	-22%	-6%[9.24 µM]
O=C(O)c1ccc(-c2ccc(Cl)cc2Cl)o1	1%	-2%	?	-9	-1%	0%
Cc1c(-c2ccc(Cl)cc2)c(=O)oc2c(CN3CCOCC3)c(O)ccc12	/	21µM*	?	/	?	/
COCCCN=C1NN=C(c2cc(C)n(Cc3ccccc3Cl)c2C)CS1	4.6µM*	2.3µM*	?	?	?	7.3µM*
S=c1[nH]nc(-c2ccncc2)n1/N=C/C(Cl)=C\c1ccccc1	?	8.2µM*	?	-63*	13µM*	?
CCc1cc(C(=O)Cc2ccc(F)cc2)c(O)cc1O	?	?	?	44	-11%	?
c1cncc(-c2nc(NCC3COc4ccccc4O3)c3ccccc3n2)c1 (stereo not given)	?	?	?	-78*	18µM*	?
Cc1ccccc1NC(=O)Cc1nc(COC(=O)c2ccc(S(C)(=O)=O)c([N+](=O)[O-])c2)cs1	?	3.7µM*	/	-102*	2.9µM*	16µM*
O=C(COC(=O)c1ccccc1)c1ccc(-c2ccccc2)cc1	/	/	9%	/	/	/
